Assay results taken from PubChem BioAssay.
The other results are listed elsewhere or left out. Active and inactive are the calls of the source. Unless noted, no stated cut-off is given here; in the data, active means inhibition above about 33%; inactive means the rest.

Tested on: not listed separately
Assay: VP16 transactivation reporter inhibitors, counter-screen for LRH-1 inverse agonist project, cell-based, luminescence, high throughput (AID 651615)
Conditions: Gal4-VP16 luciferase reporter cells, at 3.6 µM, active compounds read high

SMILES	inhibition
Cc1cc(OCC(=O)Nc2nccs2)c2c(C)cc(=O)oc2c1	-19.8% (inactive)
CCCc1nc(SCC(=O)c2ccc(F)cc2)c2ccccc2n1	-0.25% (inactive)
O=C(N/N=C/c1ccc([N+](=O)[O-])s1)c1ccccc1Br	14% (inactive)
NNC(=O)C(Cc1ccc(O)cc1)N1Cc2ccccc2C1=O (configuration not stated)	1.55% (inactive)
Cc1ccc(/C=C/S(=O)(=O)NCC(=O)OCC(=O)Nc2c(F)cccc2F)cc1	-18.4% (inactive)
Cc1ccc(C)c(-c2cc(C(=O)N/N=C/c3cccnc3)c3ccccc3n2)c1	5.29% (inactive)
O=C(COc1ccc2c3c(c(=O)oc2c1)CCCC3)NCCCN1CCOCC1	-6.23% (inactive)
Cc1ccnc2nc(C(=O)OCC(=O)Nc3ccc([N+](=O)[O-])cc3Br)nn12	-0.95% (inactive)
CN(C)c1ccc(NC(=O)CN2CCC(NC(=O)C3CCCCC3)CC2)cc1	-3.68% (inactive)
O=C(CN1C(=O)NC2(CCCCCC2)C1=O)Nc1ccc([N+](=O)[O-])cc1	9.06% (inactive)
CN(C)c1ccc(C(=O)OCC(=O)Nc2ccc(N3CCOCC3)cc2)cc1	-6.21% (inactive)
Cc1onc(-c2c(F)cccc2Cl)c1C(=O)c1ccccc1O	-0.7% (inactive)

Tested on: not listed separately
Assay: Gal4-VP16 luciferase reporter inhibitors, counter-screen for COUP-TFII antagonist project, cell-based, luminescence, HEK293 (AID 687007; in the data active means inhibition above about 13%)
Conditions: at 8.5 µM, active compounds read high

SMILES	inhibition
Cn1nccc1C(=O)NC1CCCc2c1cnn2-c1ccccc1F (configuration not stated)	1.97% (inactive)
COc1ccc(CC(=O)Nc2nc(-c3ccc(F)c(F)c3)cs2)cc1OC	2.71% (inactive)
CCOC(=O)N1CCN(C(=O)C2CCN(c3ncnc4c3sc3cccc(F)c34)CC2)CC1	-7.67% (inactive)
Cc1cc(C(=O)NC2CCCc3c2cnn3-c2cccc(C)c2C)c(C)o1 (configuration not stated)	-2% (inactive)
Cn1c(Cc2cccc3ccccc23)nnc1SCC(=O)N1CCN(c2cccc(Cl)c2)CC1	-7.02% (inactive)

Target: COUP transcription factor 2 (Homo sapiens) (UniProt P24468)
Assay: NR2F2 transcriptional activity inhibitors, confirmation, cell-based, luciferase reporter, HEK293, triplicate (AID 687008;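 active means mean inhibition over three repeats above a set limit taken from the earlier primary screen, cut at about 38% in these data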;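 further: 100% = cells given the luciferase reporter alone without the COUP-TF2 vector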)
Conditions: HEK293 NGFI-A luciferase reporter, luminescence; at 8.5 µM; active compounds read high

Sequence of COUP transcription factor 2 (Homo sapiens) (P24468 whole entry, looked up): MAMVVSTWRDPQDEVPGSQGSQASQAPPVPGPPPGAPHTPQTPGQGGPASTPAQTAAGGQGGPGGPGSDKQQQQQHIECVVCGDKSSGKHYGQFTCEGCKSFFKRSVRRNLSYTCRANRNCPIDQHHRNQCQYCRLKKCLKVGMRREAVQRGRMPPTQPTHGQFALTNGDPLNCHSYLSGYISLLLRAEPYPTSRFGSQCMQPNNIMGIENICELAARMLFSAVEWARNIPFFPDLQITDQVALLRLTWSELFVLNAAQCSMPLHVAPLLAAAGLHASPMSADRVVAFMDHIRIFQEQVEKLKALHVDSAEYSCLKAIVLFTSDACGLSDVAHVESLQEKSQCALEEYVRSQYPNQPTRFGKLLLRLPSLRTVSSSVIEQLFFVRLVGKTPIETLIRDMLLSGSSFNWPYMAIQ

SMILES	inhibition
Cn1nccc1C(=O)NC1CCCc2c1cnn2-c1ccccc1F (configuration not stated)	66.8% (active)
COc1ccc(CC(=O)Nc2nc(-c3ccc(F)c(F)c3)cs2)cc1OC	55.4% (active)
CCOC(=O)N1CCN(C(=O)C2CCN(c3ncnc4c3sc3cccc(F)c34)CC2)CC1	27.1% (inactive)
Cc1cc(C(=O)NC2CCCc3c2cnn3-c2cccc(C)c2C)c(C)o1 (configuration not stated)	26.8% (inactive)
Cn1c(Cc2cccc3ccccc23)nnc1SCC(=O)N1CCN(c2cccc(Cl)c2)CC1	30.3% (inactive)
